Screening data: PubChem, National Center for Advancing Translational Sciences (NCATS)
Shown are actives, neighbours in structure and some others; about 19% of the full set was active somewhere.
TDP1 cell CPT: qHTS for Inhibitors of human tyrosyl-DNA phosphodiesterase 1 (TDP1): qHTS in cells in presence of CPT; chicken DT40 Tdp1-/-;hTDP1 cells + 20 nM CPT, ATP luminescence, 48 h; Potency, µM (doses to about 46.2 µM), inactives show at the highest dose activity change, negative = growth inhibition, hits mostly inhibitors; 420,000 compounds, 12% hits; note: potency is the fitted concentration of half-maximal effect; nearly all actives have a fitted effect of over 55% in size
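Chicken DT40 Tdp1-/- cells stably complemented with human TDP1 were seeded at 400 cells/well in medium containing 20 nM camptothecin, exposed to pin-transferred compounds, and grown at 37 °C for at least 48 hr. Viability was read as ATP luminescence.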
IL1B secr inh: qHTS for Inhibitors of Inflammasome Signaling: IL-1-beta AlphaLISA Primary Screen | THP-1 LPS/ATP IL-1B secretion, AlphaLISA, 16 h; active compounds read low | activity change, % at 57.5 µM | 360,000 compounds, 4.7% hits; in the data active = activity change below about -50%; inconclusive = mostly about -30% to -49%
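Secreted IL-1B measured by AlphaLISA bead assay after 16 h compound exposure of THP-1 cells; compounds (final up to 57.5 uM) added 1 h before LPS (250 ng/mL) and ATP (1.25 mM) stimulation; lower signal means less secretion.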
DT40 TDP1 no CPT: qHTS for Inhibitors of human tyrosyl-DNA phosphodiesterase 1 (TDP1): qHTS in cells in absence of CPT | DT40 Tdp1-/- hTDP1 cells, no CPT, ATP luminescence, 48 h | Potency, µM (highest dose often 46.2 µM), for inactives: at the top dose activity change, negative = growth inhibition, hits mostly inhibitors | 420,000 compounds, 15% hits | AID 686978, 2013; note: potency is the fitted concentration of half-maximal effect; nearly all actives have a fitted effect of over 55% in size
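Growth of hTDP1-complemented DT40 Tdp1-knockout cells is measured by ATP luminescence after at least 48 hr compound exposure at 37 °C, with DMSO substituting for the 20 nM CPT used in the parallel screen.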
HT1080NT lethal: qHTS for induction of synthetic lethality in tumor cells producing 2HG: qHTS for the HT-1080-NT fibrosarcoma cell line | Potency, µM (doses to about 46.1 µM), without a hit: at the highest dose activity, negative = less viability, most hits filed as cytotoxic | HT-1080-NT fibrosarcoma viability, CellTiter-Glo ATP luminescence, 48 h | 360,000 compounds, 1.6% hits | AID 686970, 2013;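 note: NT is the 2HG producing partner of a matched IDH1 knockdown line; potency is the fitted concentration of half-maximal effect; 0% = DMSO-treated cells and -100% = media-only wells without cells; nearly all actives have a fitted effect of over 55% in size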
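750 cells/well, RPMI + 5% FBS; 2 h settle, compound pin-transfer, 48 h at 37 degrees C. CellTiter-Glo 10 min RT, luminescence. Normalized to DMSO and media-only wells.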
HT1080 IDH1KD tx: qHTS for induction of synthetic lethality in tumor cells producing 2HG: qHTS for the HT-1080-IDH1KD cell line | Potency, µM (titrated, usually from 46.1 µM), without a hit: at the top dose activity, negative = toxicity, usual class: cytotoxic | HT-1080 IDH1 knockdown viability, ATP luminescence, 48 h | 360,000 compounds, 2% hits;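 note: potency is the fitted concentration of half-maximal effect; 0% = DMSO wells and -100% = cell-free medium wells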
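Viability of IDH1-knockdown HT-1080 fibrosarcoma cells was assessed by CellTiter-Glo after 48 h at 37 °C with titrated compound; concentration-effect curves were classified by fit quality and response size.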
An asterisk follows results filed as active; ? = inconclusive; . = no result shown; [ ] = another dose, or the depositor's remark. Unless noted, calls come from the whole dose curve; as a rule, active = well fitted curve in the direction sought with a large enough effect; inconclusive = small, poorly fitted or top-dose-only effect, or another doubt; inactive = no such curve, though single readings can be large; an effect the other way counts as inactive or inconclusive. Unless noted, % is set by controls: 0 for no effect and ±100 for the full control effect.

SMILES	TDP1 cell CPT	IL1B secr inh	DT40 TDP1 no CPT	HT1080NT lethal	HT1080 IDH1KD tx
COCc1c(Br)c(C)nc2sc3c(=O)n(-c4cccc(Br)c4)nnc3c12	-1.7%	.	0.0%	.	.
COc1ccc([N+](=O)[O-])cc1N(CC(O)CN(CC(C)C)CC(C)C)S(=O)(=O)c1ccccc1 (stereo not given)	?	?	20.6µM*	?	?
CCN(CC)S(=O)(=O)c1ccc2c(c1)N(CC(=O)Nc1c(C)cc(C)cc1C)C(=O)C1CCCN21 (stereo not given)	-7.1%	.	-4.9%	.	.
O=C(CSc1nc(-c2ccco2)cc(C(F)(F)F)n1)N1CCN(c2cccc(Cl)c2)CC1	?	-21.1	23.1µM*	-8.3%	-13.5%
COc1ccc(CCNS(=O)(=O)CCNC(=O)c2ccc(OC)cc2)cc1	0.0%	-5.7	?	1.5%	11.8%
CCC1CCCCN1CC(=O)c1c(C)[nH]c2cc(C)ccc12 (stereo not given)	4.6%	44.8	-4.5%	-23.9%	-18.1%
CCOC(=O)c1ccccc1Nc1cc(C)nc2nc(-c3ccco3)nn12	?	.	16.4µM*	.	.
O=C(C1CCCN(S(=O)(=O)c2ccc(F)cc2)C1)N1CCCCCC1 (stereo not given)	11.6µM*	11.2	8.2µM*	5.4%	-6.1%
CCOc1ccc2c(c1)C(C)=CC(C)(C)N2C(=O)Nc1ccccc1	5.8µM*	-7.5	25.9µM*	-0.5%	-0.7%
C=CCCCCCCCCC(=O)N1CCN(c2cc3c(cc2F)c(=O)c(C(=O)O)cn3CC)CC1	20.6µM*	27.7	?	1.7%	7.0%
CCS(=O)(=O)c1ccc2oc(SCC(=O)NC34CC5CC(CC(C5)C3)C4)nc2c1	?	-22.9	13µM*	-8.9%	-7.5%
COc1c(CC=C(C)C)c(O)cc2oc(=O)c3c4ccc(O)cc4oc3c12	?	-4.2	18.4µM*	1.2%	-1.1%
CCOC(=O)C(C)(C)Sc1ncnc2nc[nH]c12	?	-20.0	-9.7%	4.6%	-0.6%
CCN(CC)C(=O)C1=C(C)N(CCCN2CCCC2=O)C(=O)C(CC(=O)NC(c2ccccc2)c2ccccc2)C1 (stereo not given)	-13.5%	-11.8	-3.1%	-3.8%	10.9%
CN(C)S(=O)(=O)c1ccc2[nH]cc(/C=C/c3nc4ccccc4c(=O)n3-c3ccccc3)c2c1	5.8µM*	11.8	5.17µM*	?	?
Cc1c(NC(=O)COC(=O)c2cc3c4ccccc4n(C)c3s2)c(=O)n(-c2ccccc2)n1C	-13.5%	-55.0*	-30.0%	-11.9%	-0.7%
Cc1ccc(OCC(=O)N[C@@H](C)c2nnc3ccccn23)cc1C	4.8%	1.2	-0.4%	6.7%	9.2%
COc1cc(-c2cnc3ccccc3c2)cc2c1OCCN(C(=O)CCC(=O)c1ccc(F)cc1)C2	11.4%[9.04 µM]	.	-22.0%	.	.
COc1ccc(CCC(=O)OCC(=O)c2ccc(C)cc2)cc1	8.1%	0.2	12.0%	21.8%	-16.7%
O=C(c1ccc(S(=O)(=O)N2CCCC2)cc1)N1CCCCCC1	-25.0%	-0.5	21.2%	3.2%	3.9%
CCc1ccc2c(c1)C(=O)c1ccccc1C2=O	14.3%	26.0	7.0%	-0.8%	3.2%
CCOc1ccc(OCC)c(NC(=O)CN2CCC(NC(=O)c3cccc(F)c3)CC2)c1	23.1µM*	-12.4	16.4µM*	-24.0%	-23.8%
CCc1ccccc1-n1cnc2cc(C(=O)NC3CCCCCC3)ccc21	?	.	23.1µM*	.	.
O=C(/C=C/c1ccc(S(=O)(=O)N2CCOCC2)cc1)NC(=S)NCCCn1ccnc1	?	-74.6*	?	-18.6%	?
CCCCOc1ccc(NC2=NC3(CCCCC3)N=C(N)N2)cc1	5.17µM*	-28.1	2.59µM*	?	?
SMILES	TDP1 cell CPT	IL1B secr inh	DT40 TDP1 no CPT	HT1080NT lethal	HT1080 IDH1KD tx
CCOC(=O)c1sc(Nc2nc(C)cc(C)n2)nc1C	7.31µM*	30.7	6.51µM*	-4.7%	0.9%
CCOc1ccc(NC(=O)CSc2nc3ccsc3c(=O)n2C(C)CC)cc1 (stereo not given)	?	.	10.3µM*	.	.
CS(=O)(=O)c1ccc(-c2ccc3c(c2)CC(CNC(=O)C2(N4CCOCC4)CCCCC2)O3)cc1 (stereo not given)	-13.2%[9.04 µM]	.	16.4µM*	.	.
Cn1cc(CCC(=O)N2CCCC(C(=O)c3cccc4ccccc34)C2)cn1 (stereo not given)	?	-9.1	?	-7.0%	-0.1%
O=c1nc2onnc2c(C=NO)[nH]1	-18.7%	0.8	-12.4%	15.2%	20.9%
O=C(Nc1ccc(OC(F)F)cc1)c1cc[n+]([O-])cc1	9.2%	18.1	-24.5%	-1.9%	11.0%
COc1ccc(-c2cc(C)cc3c2OC(CNC(=O)c2cc(C(C)C)on2)C3)nn1 (stereo not given)	-0.5%[9.04 µM]	.	-20.6%	.	.
OC(c1ccc(Cl)c(F)c1)c1ncc(-c2cccc3ccccc23)[nH]1 (stereo not given)	?	-60.4*	?	?	?
CC1CN(C(=O)c2cc3cc(Br)ccc3[nH]2)CC(C)O1 (stereo not given)	-26.3%	-12.3	?	-3.4%	-0.6%
Cc1cc(NC(=O)CN2C(=O)NC3(CCCCCC3)C2=O)ccc1Br	?	-13.2	20.6µM*	?	?
COCC(C)NC(=O)c1cc(S(=O)(=O)N2CCCCC2)ccc1N1CCOCC1 (stereo not given)	5.0%	7.6	-5.3%	2.5%	0.0%
Cc1ccc(Cn2c(=N)c(C(=O)NCCN3CCOCC3)cc3c(=O)n4ccccc4nc32)cc1	?	-6.9	?	7.0%	-0.5%
CCC[C@H]1NC(=O)[C@H](C)N(C)C(=O)C(C)(C)C(=O)C(C)NC(=O)[C@H](Cc2ccc(OC)cc2)N(C)C(=O)[C@H](C(C)C)N(C)C(=O)CNC(=O)[C@H](CC(C)C)N(C)C(=O)CNC(=O)[C@H]([C@@H](C)CC)OC(=O)[C@H]1C (stereo not given in full)	0.0326µM*	-28.7	0.0206µM*	0.82µM*	1.03µM*
Cc1ccc(S(=O)(=O)c2nnn3c2nc(Nc2ccc(C(C)C)cc2)c2sccc23)cc1C	4.11µM*	.	4.61µM*	.	.
O=C1CCCCC1Sc1nnc(Cc2cccs2)n1CCc1ccccc1 (stereo not given)	?	?	23.1µM*	-11.5%	-5.4%
Cc1ccc(S(=O)(=O)N(C)c2ccc(C(=O)NC3CCCCC3)cc2)cc1	?	-11.4	?	-3.6%	-3.0%
Cc1ccc(Cl)cc1NC(=O)COC(=O)CCN1C(=O)C2CC=CCC2C1=O (stereo not given)	-4.3%	4.1	-12.1%	0.0%	-4.1%
COc1ccc(NC(=O)C2CC2)cc1S(=O)(=O)N1CCOCC1	3.6%	-1.2	-12.2%	-5.7%	3.9%
Cc1ccccc1N/N=C/c1sc(=O)n(Cc2cccc(C(=O)O)c2)c1Cl	?	-15.5	20.6µM*	?	?
CC(C)CNc1ncnc2nc[nH]c12	-7.2%	.	?	.	.
